From PubChem BioAssay AID504850 (National Center for Advancing Translational Sciences (NCATS), 2011)
In all, about 2,300 compounds went through this assay and about 1,200 (52%) were called active. Another 34% or so got no clear call; they are omitted. Calls follow the shape of the dose curve; as a rule, active = well fitted inhibition curve with a large enough effect; inconclusive = small, poorly fitted or top-dose-only effect, or effect the other way; inactive = no such curve, though single readings can be large or run the other way. So high a share suggests a set chosen from earlier hits. Some of the results follow.

experiment: Confirmation screen for delayed death inhibitors of the malarial parasite plastid, 48 hour incubation; also: nearly all actives have a fitted effect of over 65% in size; details: P. falciparum-infected erythrocytes, luciferase growth; series mostly up to 28.7 µM
Method in brief: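 Erythrocytes infected with luciferase-expressing P. falciparum (2% hematocrit, 0.1% parasitemia) incubated with compounds 48 hours at 37 C, 5% CO2, in RPMI/Albumax. Growth inhibition scored as reduced luminescence after detection reagent.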
Potency is read from the fitted curve at half-maximal effect.

Structure (SMILES)	Potency
COc1ccc(C(C)(C)C)cc1NC(=O)c1[nH]c(C)c(C(C)=O)c1C	7.94 µM (active)
Cc1ccc(C)c(-c2cc(C(=O)Nc3nccs3)c3ccccc3n2)c1	4.47 µM (active)
O=C(Nc1c2c(nn1-c1ccc([N+](=O)[O-])cc1)CS(=O)(=O)C2)c1cccs1	inactive
CN1C(=O)Cc2cc(S(=O)(=O)N3CCN(c4cccc(C(F)(F)F)c4)CC3)ccc21	11.2 µM (active)
Cc1nc([N+](=O)[O-])c(Br)n1CC(=O)c1ccc(Cl)cc1	10 µM (active)
Cc1ccc(-n2c(Cl)c(Cl)nc(Cl)c2=O)cc1	12.6 µM (active)
Cc1ccc(NC(=O)c2cc(C(C)(C)C)nn2Cc2ccccc2)cc1	11.2 µM (active)
COc1ccc(-c2nc3c(c(=O)c4ccccc4n3C)c(=O)n2Cc2ccccc2)cc1	10 µM (active)
Cc1ccc(S(=O)(=O)N(Cc2ccccc2)c2ccccc2C(=O)Nc2ccccc2C(=O)NCc2ccco2)cc1	2.51 µM (active)
Cc1oc(/C=N/NS(=O)(=O)c2ccccc2)cc1Br	inactive
Cc1ccnc(NCc2cccc3ccccc23)c1	12.6 µM (active)
O=C(c1ccc(S(=O)(=O)Cc2cc(F)ccc2F)c([N+](=O)[O-])c1)N1CCCC1	12.6 µM (active)
COc1cc(/C=C/C(=O)c2ccc(Cl)s2)cc(OC)c1O	14.1 µM (active)
Cc1c(CC(=O)N2C[C@H]3C[C@@H](C2)c2cccc(=O)n2C3)c(=O)oc2cc3occ(C(C)(C)C)c3cc12	12.6 µM (active)
Cc1ccc(-c2cc(=O)c3ccc(F)cc3[nH]2)cc1	5.01 µM (active)
Fc1ccccc1N1CCN(c2ncnc3nc[nH]c23)CC1	inactive
COC(=O)COc1ccc(S(=O)(=O)NCCC2=CCCCC2)cc1Cl	inactive
COC(=O)C1=C(C)NC2=C(C(=O)CC(c3cccs3)C2)C1c1ccsc1 (stereo not drawn)	14.1 µM (active)
O=C(c1ccc(Br)cc1)C(CN1CCOCC1)c1ccccc1 (stereo not drawn)	7.08 µM (active)
Cc1ccccc1NC(=O)Cc1nnc(SCC(=O)NC2CCCCC2)n1C	inactive
COc1cc(/C=C/C(=O)OCC(=O)Nc2c(C)n(C)n(-c3ccccc3)c2=O)cc(OC)c1OC	inactive
CC(=O)N1CCc2cc(S(=O)(=O)N3CC(C)CC(C)C3)ccc21 (stereo not drawn)	11.2 µM (active)

Structure (SMILES)	Potency
CCC(=O)N1CCN(c2ccc(NC(=O)c3ccc([N+](=O)[O-])o3)cc2Cl)CC1	12.6 µM (active)
Cc1c(C#N)c(NC(=O)CCl)n(Cc2cccs2)c1C	3.98 µM (active)
CCOC(=O)Cn1c(S(=O)(=O)Cc2cccc(F)c2)nc(-c2ccccc2)c1-c1ccccc1	11.2 µM (active)
CCOc1ccccc1CNC(=O)c1cc2oc3ccccc3c2n1CC	14.1 µM (active)
CCCc1nnc(NC(=O)CCC(=O)N2CCN(Cc3ccc(Cl)cc3)CC2)s1	12.6 µM (active)
CCCN1CCc2c(sc3nc(SCC)n(-c4ccc(OC)cc4)c(=O)c23)C1	1.26 µM (active)
Cc1cc(Sc2nnc(N)s2)c2ccccc2n1	10 µM (active)
COc1ccc(-c2nc(N3CCN(C)CC3)sc2-c2ccc(OC)cc2)cc1	15.8 µM (active)
COc1cc(/C=C2\COC/C(=C\c3ccc(O)c(OC)c3)C2=O)ccc1O	6.31 µM (active)
O=C(N[C@@H](Cc1ccccc1)C(=O)CCl)OCc1ccccc1	inactive
CC1=NNC(=O)/C1=C\c1cn(-c2ccccc2)nc1-c1cccs1	8.91 µM (active)
Cc1c(C(=O)N2CCC(n3nccc3NC(=O)C3CC3)CC2)[nH]c2ccc(Cl)cc12	11.2 µM (active)
COc1cccc(S(=O)(=O)NCc2ccc(C(=O)NCc3ccccn3)cc2)c1	inactive
CNC(=S)N(CCc1c(C)[nH]c2ccc(C)cc12)Cc1cc(OC)c(OC)c(OC)c1	12.6 µM (active)
CN1C[C@@H]2C[C@H]1CN2c1cc2c(cc1F)c(=O)c(C(=O)O)cn2C1CC1	3.55 µM (active)
O=C(/C=C/c1ccncc1)c1ccc(NC(=O)c2ccccc2F)cc1	12.6 µM (active)
CC(C)NC(=O)c1onc(CSc2ccc(C(C)C)cc2)c1C(=O)O	inactive
CCC(C)[C@@H](NC(=O)OC(C)(C)C)c1nnc(S(=O)(=O)Cc2cccc(C)c2)o1 (stereo partly drawn)	14.1 µM (active)
O=C(NCCCn1ccnc1)C(=O)NCC1OCCN1S(=O)(=O)c1ccc(F)cc1 (stereo not drawn)	inactive
Cc1oc(-c2ccccc2Cl)nc1Cn1cccc1C1=NC(c2ccccc2)CO1 (stereo not drawn)	12.6 µM (active)
COc1ccccc1-c1cc(C(=O)N/N=C/c2ccc(C)o2)c2ccccc2n1	inactive
Cc1ccc(Nc2nc(=O)c3cccnc3s2)c(Br)c1	inactive

Structure (SMILES)	Potency
CCN1CCC(Nc2ccnc3cc(Cl)ccc23)CC1	0.126 µM (active)
O=c1cc(CSc2nc(NCc3ccccc3)c3ccccc3n2)nc2ccc(Cl)cn12	5.01 µM (active)
CC1CCCCC1NC(=O)/C(C#N)=C/C=C/c1ccccc1[N+](=O)[O-] (stereo not drawn)	5.01 µM (active)
O=C(Cc1n[nH]c(=O)c2ccccc12)OCc1c(Cl)cccc1Cl	inactive
O=C(Cn1c(=O)c(=O)n(Cc2ccccc2)c2ccc(Cl)cc21)Nc1cccc(F)c1	15.8 µM (active)
COC(=O)CCC(=O)OC1(C)C(=O)C=C2C=C(C3CC3)N(CCCOC(C)C)C=C2C1=O (stereo not drawn)	2 µM (active)
COc1ccccc1CCNC(=O)CCn1nc(C)c2c(C)n(-c3ccccc3)nc2c1=O	14.1 µM (active)
C=C(C)n1c(=O)n(Cc2ccccc2C)c2ccccc21	12.6 µM (active)
COC(=O)[C@@]1(Cc2ccc(F)cc2)[C@@H]2[C@@H](CC(=O)[C@H]2CC(=O)C(=O)N(C)C)CN1C(=O)c1ccccc1	11.2 µM (active)
Cc1cccc(NC(=O)CSc2nc3ccccc3nc2N2CCCCC2)c1	11.2 µM (active)
Cc1cccc(NC(=S)/N=C(\N)Nc2nc(C)c3ccccc3n2)c1	12.6 µM (active)
CCCc1ccc(C(=O)NC(=O)c2ccccc2O)cc1	0.501 µM (active)
COc1ccc(CNCc2ccc3ccccc3c2)c(OC)c1	11.2 µM (active)
Cn1c(Cc2cccc3ccccc23)nnc1SCc1ccc([N+](=O)[O-])cc1	14.1 µM (active)
COc1ccccc1CNC(=O)c1ccc(-c2ccccc2Cl)o1	12.6 µM (active)
C/C(=C\C(=O)c1ccncc1)Nc1ccccc1O	14.1 µM (active)
CCOc1ccc(/C=C2\SC(=S)N(C(C(=O)O)c3ccccc3)C2=O)cc1OC (stereo not drawn)	inactive
CC[C@]1([C@H]2O[C@@H]([C@@H]3O[C@](O)(CO)[C@@H](C)C[C@H]3C)C[C@H]2C)CC[C@@H]([C@]2(C)CC[C@@]3(C[C@@H](O)[C@@H](C)[C@@H]([C@H](C)[C@H](OC)[C@H](C)C(=O)O)O3)O2)O1	0.141 µM (active)
Cc1cc(=O)oc2c3c(cc(OCC(=O)Nc4cccnc4)c12)OC(C)(C)CC3	3.98 µM (active)
C=CCNC(=O)c1onc(CSc2ccccc2CC)c1C(=O)O	inactive
CCOc1ccc(N(C(=O)c2snc(C(N)=O)c2N)C(C(=O)NCC2CCCO2)c2c[nH]c3ccccc23)cc1 (stereo not drawn)	3.55 µM (active)
NC(=O)C1CCN(c2nc(C3CC3)nc3c2nnn3Cc2ccccc2Cl)CC1	4.47 µM (active)

Structure (SMILES)	Potency
Cc1ccc(C(=O)C(C(=O)/C=C/c2ccccc2)=C2SCCCS2)cc1	14.1 µM (active)
O=C(CSc1nc2ccccc2c(=O)n1Cc1ccc(C(=O)NC2CC2)cc1)NCc1ccco1	14.1 µM (active)
Cc1ccc(S(=O)(=O)N(C)C)cc1NC(=O)c1cncc(Br)c1	8.91 µM (active)
O=C(NNc1nc(-c2ccccc2)cs1)c1ccco1	2.24 µM (active)
Cc1nn2c(Nc3ccccc3)c3c(nc2c1-c1ccccc1)CCC3	15.8 µM (active)
Nc1cccc2c1C(=O)N(C(=O)/C=C/c1ccc(F)cc1)C2=O	inactive
COc1ccc(-c2c(-c3ccc(OC)c(C)c3O)n[nH]c2C)cc1	14.1 µM (active)
COc1ccc(/C=C2\CC/C(=C\c3ccc(OC)c(OC)c3)C2=O)cc1OC	15.8 µM (active)
Cc1cnc(CNC(=O)c2ccc3oc(Cc4ccccc4)nc3c2)[nH]1	15.8 µM (active)
Cc1c(OC(C)C(=O)NCC2CCC(C(=O)O)CC2)ccc2c1oc(=O)c1ccccc12 (stereo not drawn)	14.1 µM (active)
Cc1nn(C(C)C(=O)NCCC2=CCCCC2)c(=O)c2nn(-c3ccccc3)c(C)c12 (stereo not drawn)	12.6 µM (active)
O=[N+]([O-])c1cccc(/C=C/c2nc[nH]c2[N+](=O)[O-])c1	7.94 µM (active)
CCCc1nnc(NC(=O)c2nc(S(=O)(=O)Cc3cccc(C)c3)ncc2Cl)s1	inactive
CC(C)OCCCNc1ncnc2c1[nH]c1ccc(F)cc12	4.47 µM (active)
CCC(=O)NCCc1cc2ccc(C)cc2[nH]c1=O	inactive
COc1ccc(/C=C/C(=O)c2ccc([N+](=O)[O-])o2)cc1OC	11.2 µM (active)
CCOC(=O)c1c(CS(=O)(=O)c2ccccc2)n(C)c2cc(Br)c(O)cc12	12.6 µM (active)
Cc1ccc2c(c1)C1CC(C)(O2)N(c2cccc(C(=O)N3CCN(c4ccccn4)CC3)c2)C(=O)N1 (stereo not drawn)	12.6 µM (active)
C=CCN(c1ccccc1)S(=O)(=O)c1cccc(C(=O)N2CC(C)CC(C)C2)c1 (stereo not drawn)	14.1 µM (active)
Cc1cccc(Nc2nc3c(S(=O)(=O)c4ccccc4)nnn3c3ccccc23)c1C	4.47 µM (active)
COc1ccc(S(=O)(=O)N/N=C(/C)c2ccco2)cc1	inactive
COc1ccc(Nc2nnc(-c3ccc(C)cc3)c3ccccc23)cc1C(=O)N1CCCCC1	2.51 µM (active)
